PK Bst: Pyruvate Kinase; purified pyruvate kinase, luminescence ATP production; ribose 5-phosphate activator present at AC10; Potency, µM; actives 1.2% (n = 51,000); AID 361, 2006; in the data active = potency below about 11 µM; inconclusive = mostly about 12 µM to 25 µM;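 the screen sought inhibitors and activators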
FLuc inh: qHTS Assay for Inhibitors of Firefly Luciferase; AID 411, 2009; Potency, µM (titrated, usually from 57.1 µM), most hits filed as inhibitors; purified firefly luciferase, luminescence, 8 min; Luciferin 4-monooxygenase (Photinus pyralis), P08659; actives 2.2% (n = 72,000); active = well fitted inhibition curve with a large enough effect; inconclusive = small, poorly fitted or top-dose-only effect; note: nearly all actives have a fitted effect of over 40% in size
Target sequence (P08659 whole entry, looked up): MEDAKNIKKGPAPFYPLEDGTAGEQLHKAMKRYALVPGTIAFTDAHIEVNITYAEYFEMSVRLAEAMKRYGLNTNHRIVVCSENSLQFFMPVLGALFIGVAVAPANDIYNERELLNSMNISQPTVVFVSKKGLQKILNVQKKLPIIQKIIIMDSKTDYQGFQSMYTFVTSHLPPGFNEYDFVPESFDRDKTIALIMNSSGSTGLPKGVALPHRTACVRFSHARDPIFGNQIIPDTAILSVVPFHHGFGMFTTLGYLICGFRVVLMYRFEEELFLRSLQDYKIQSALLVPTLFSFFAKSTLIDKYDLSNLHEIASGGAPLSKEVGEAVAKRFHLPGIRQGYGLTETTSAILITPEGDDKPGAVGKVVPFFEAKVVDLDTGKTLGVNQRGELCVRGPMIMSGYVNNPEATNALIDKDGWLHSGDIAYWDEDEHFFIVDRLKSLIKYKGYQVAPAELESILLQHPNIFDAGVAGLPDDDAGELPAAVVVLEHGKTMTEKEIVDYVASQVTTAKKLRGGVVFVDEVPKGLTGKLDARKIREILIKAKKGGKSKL
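Luminescence read-out after 8 min at room temperature; enzyme reaction used luciferin plus 10 uM ATP (linear range) in imidazole buffer pH 7.2 with KCl, MgCl2, Tween 20 and BSA. Each sample was run as a titration.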
GBA activity: Glucocerebrosidase; Lysosomal acid glucosylceramidase (Homo sapiens), P04062; purified enzyme, resorufin glucoside fluorescence (screen aimed at inhibitors), 20 min; Potency, µM; AID 360, 2006; actives 1.1% (n = 48,000); in the data active = potency below about 15 µM; inconclusive = mostly about 16 µM to 33 µM;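 note: the screen sought inhibitors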
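Wild-type enzyme at 0.2 nM final in 50mM citric acid/KH2PO4, 10mM sodium taurocholate, 0.01% tween-20, pH 5.9, with resorufin beta-D-glucopyranoside at 30 uM final. Compounds titrated, 20 min at RT, red fluorescence read; AC50 from titration.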
Hits are given with their value; [ ] = dose if it differs, or a comment. This is a sample that favours compounds with a hit; in the whole collection about 3.2% have one here.

Results for Cc1ccc(S(=O)(=O)N=Nc2c(O)[nH]c3cc(O)c(C(=O)O)cc23)cc1 ?
FLuc inh: inactive[11.4 µM]

Results for O=S(=O)(Nc1ccc2nc(-c3ccc(Br)o3)[nH]c2c1)c1ccccc1 ?
PK Bst: inactive; FLuc inh: inactive; GBA activity: inactive

Results for C#CCCCO/N=C1/[C@H]2O[C@@H]2[C@@H](O)[C@H]2[C@H]1CCn1c(=O)n(Cc3cc4c(cc3Cl)OCO4)c(=O)n12 ?
FLuc inh: inactive[11.4 µM]

What do the screens show for `CCOC(=O)c1ccc(NC(=O)c2ccc3c(c2)OCO3)cc1`?
PK Bst: inactive; FLuc inh: inactive; GBA activity: inactive

How did OCCSCc1cc(Cl)cc(Cl)c1O do in these assays?
FLuc inh: inactive[11.4 µM]

How did CCc1nnc(NC(=O)c2ccc(S(=O)(=O)NCC(C)C)cc2)s1 do in these assays?
PK Bst: inactive; FLuc inh: inactive; GBA activity: 1.75

Results for CC(=O)O[C@H]1C(=O)[C@]2(C)[C@H]([C@H](OC(=O)c3ccccc3)[C@@]3(O)C[C@H](OC(=O)[C@@H](O)[C@@H](NC(=O)c4ccccc4)c4ccccc4)C(C)=C1C3(C)C)[C@]1(OC(C)=O)CO[C@@H]1C[C@@H]2O ?
FLuc inh: inactive[11.4 µM]

What do the screens show for `COc1ccc(NC(=O)Nc2nccs2)cc1`?
PK Bst: inactive; FLuc inh: 13µM; GBA activity: inactive

What do the screens show for `O=C(c1ccco1)N1CCC[C@@]2(CCN(C(c3ccccc3)c3ccccc3)C2)C1`?
FLuc inh: inactive[11.4 µM]

What do the screens show for `O=C(Nc1ccc2c(c1)OCO2)c1cc(C2CC2)on1`?
FLuc inh: 7.9µM

How did CCOC(=O)C1CCN(C(=O)c2cc3cc4cc(OC)ccc4nc3o2)CC1 do in these assays?
PK Bst: inactive; FLuc inh: inactive; GBA activity: inactive

How did CCN(CC(=O)NCc1cccs1)c1ccc(S(=O)(=O)N2CCOCC2)cn1 do in these assays?
PK Bst: inactive; FLuc inh: inactive; GBA activity: inactive

What do the screens show for `CCOc1ccc(OCc2cccc(C(=O)N3CCCC3)c2)cc1`?
PK Bst: inconclusive; FLuc inh: 13µM; GBA activity: inactive

Results for C[C@@](N)(C(=O)O)c1ccc(C(=O)O)cc1 ?
FLuc inh: inactive

How did CCC(C)c1ccc(NC(=O)c2cccnc2)cc1 (stereo not drawn) do in these assays?
FLuc inh: 25µM

Results for CC1=CC(=O)C2=C(C)CC[C@@H]3[C@H](OC(=O)[C@H]3C)[C@H]12 ?
FLuc inh: inactive[11.4 µM]

What do the screens show for `COc1ccccc1-c1ccc(Nc2cccc(C(C)=O)c2)nn1`?
PK Bst: inactive; FLuc inh: 20µM; GBA activity: inactive

How did O=C(Nc1cccc(-c2nc3ccccc3[nH]2)c1)c1cccc(NC(=O)c2ccco2)c1 do in these assays?
PK Bst: inactive; FLuc inh: inactive; GBA activity: inactive

What do the screens show for `COC(=O)C/C=C\[C@@H](C)[C@@H](/C=N\OC[C@@H]1O[C@H](c2ccccc2)C=C[C@@H]1Oc1ccc(OC)cc1)OC`?
FLuc inh: inactive[11.4 µM]

What do the screens show for `Oc1oc(-c2ccco2)nc1C=Nc1ccccc1`?
PK Bst: inactive; FLuc inh: 16µM; GBA activity: inactive

How did O=C(O)c1cccc(COCC(F)(F)C(F)F)c1 do in these assays?
PK Bst: inactive; FLuc inh: inactive; GBA activity: inactive

Results for COc1ccccc1Nc1nc(-c2cccs2)cs1 ?
FLuc inh: 13µM

Results for COCCn1c(=O)c(-c2cc(F)cc(F)c2)nc2cnc(Oc3ccc(OC)cc3)nc21 ?
FLuc inh: inactive[11.4 µM]

Results for CCSc1nnc(C)n1-c1ccc(C(=O)O)cc1 ?
PK Bst: 6.6; FLuc inh: inactive; GBA activity: inactive

How did NC(=O)CCCCn1ccc(NC(N)=NCC(F)(F)F)n1 do in these assays?
FLuc inh: inactive

What do the screens show for `CN(Cc1ccco1)c1ccnc(-c2cccc(C#N)c2)n1`?
FLuc inh: inactive[2.29 µM]

Results for CN(C)c1ncc2nc(-c3cc(F)cc(F)c3)c(=O)n(C3CC3)c2n1 ?
FLuc inh: inactive[11.4 µM]

How did CC(C)NS(=O)(=O)c1ccc(OCC(=O)Nc2ccc3c(c2)OCO3)c(Cl)c1 do in these assays?
PK Bst: inactive; FLuc inh: inactive; GBA activity: inactive

How did COc1ccccc1NC(=O)Cn1nnc(-c2ccccc2NC(=O)c2ccco2)n1 do in these assays?
PK Bst: inactive; FLuc inh: inactive; GBA activity: inactive

What do the screens show for `CCCC(=O)Nc1sc2c(c1C#N)CCCC2`?
PK Bst: inactive; FLuc inh: inactive

Results for O=C(CSc1nnnn1-c1ccccc1)NC(=O)Nc1ccc2c(c1)OCCO2 ?
FLuc inh: 15.8µM; GBA activity: inactive

Results for CCC(=O)Nc1ccc(C(=O)Nc2cccnc2)cc1 ?
PK Bst: inactive; FLuc inh: inactive; GBA activity: 6.6

What do the screens show for `O=C(Cc1coc2ccc3ccccc3c12)N1CCN(c2ncccn2)CC1`?
PK Bst: 11; FLuc inh: inactive; GBA activity: inactive

What do the screens show for `O=C1C2=CC[C@H]3C(=O)N(C[C@@H]4CCCO4)C(=O)[C@@H]3[C@@H]2[C@H](O)[C@@H]2O[C@H]12`?
FLuc inh: inactive[11.4 µM]

Results for Nc1n[nH]c(-c2ccc(F)cc2)n1 ?
FLuc inh: inactive; GBA activity: inactive

Results for CC(=O)Nc1ccc(N/C=C/C(=O)c2ccco2)cc1 ?
PK Bst: inactive; FLuc inh: 25.1µM; GBA activity: inactive

What do the screens show for `CN(Cc1nc2ccccc2n1C)S(=O)(=O)c1ccc(Cl)cc1`?
PK Bst: inactive; FLuc inh: inactive; GBA activity: inactive

Results for Cn1cccc1C(=O)N1CCC2(CC1)CCN(c1cccc(-c3ccccc3)c1)CC2 ?
FLuc inh: inactive[11.4 µM]

How did COc1ccc(OCc2cccc(C(=O)O)c2)cc1 do in these assays?
PK Bst: 1.2; FLuc inh: 2µM; GBA activity: inactive

What do the screens show for `N#Cc1ccccc1OC[C@H](O)CNCCNC(=O)Nc1ccccc1`?
FLuc inh: inactive

What do the screens show for `CCOC(=O)CSc1nnc(-c2ccc(Cl)cc2Cl)o1`?
FLuc inh: 13µM; GBA activity: inactive

How did Clc1ccc(-c2nnc(-c3cccc4ccccc34)o2)cc1Cl do in these assays?
FLuc inh: inactive[11.4 µM]

How did CO/N=C(/C)CCC(=O)OC[C@@H]1O[C@H](C#Cc2ccccc2)C=C[C@@H]1Oc1ccc(C)cc1 do in these assays?
FLuc inh: inactive[11.4 µM]

Results for O=C(O)/C=C1\CCCc2ccccc2[C@H]1O ?
FLuc inh: inactive

What do the screens show for `CCn1c(C)csc1=NC(=O)c1ccccc1O`?
PK Bst: inactive; FLuc inh: 13µM; GBA activity: inactive

How did N#C/C=C1/NC(=O)c2ccccc2S1 do in these assays?
PK Bst: inactive; FLuc inh: inactive; GBA activity: inactive

How did O=c1oc2cc(N=Cc3ccc4c(c3)OCO4)ccc2c2ccccc12 do in these assays?
FLuc inh: inactive[11.4 µM]

How did Brc1cccc(-c2nnco2)c1 do in these assays?
PK Bst: inactive; FLuc inh: inactive; GBA activity: inactive

How did COC(=O)COc1ccc(S(=O)(=O)Nc2ccc3c(c2)OCCO3)cc1Cl do in these assays?
PK Bst: inactive; FLuc inh: inactive; GBA activity: 14

Results for C/C=C\C[C@@H](C)[C@@H](O)[C@H]1C(=O)N[C@@H](CC)C(=O)N(C)CC(=O)N(C)[C@@H](CC(C)C)C(=O)N[C@@H](C(C)C)C(=O)N(C)[C@@H](CC(C)C)C(=O)N[C@@H](C)C(=O)N[C@H](C)C(=O)N(C)[C@@H](CC(C)C)C(=O)N(C)[C@@H](CC(C)C)C(=O)N(C)[C@@H](C(C)C)C(=O)N1C ?
FLuc inh: inactive

Results for Cn1c(CNc2ccc(Cl)cc2)nc2ccccc21 ?
PK Bst: inactive; FLuc inh: 13µM; GBA activity: inactive

Results for CCCC(=O)Nc1cccc(NC(=O)c2ccc3c(c2)OCO3)c1 ?
PK Bst: inactive; FLuc inh: inactive

What do the screens show for `Cc1ccc(S(=O)(=O)NCCc2ccncc2)cc1`?
FLuc inh: inactive

Assay outcomes (PubChem BioAssay)
